# VP16 counter: VP16 counterscreen qHTS for inhibitors of ROR gamma transcriptional activity. AID 2546, 2010. actives 3.5% (n = 310,000). Potency, µM (series often up to 53.6 µM), without a hit: top-dose activity, negative = inhibition, most hits filed as inhibitors. Drosophila S2 Gal4-VP16 UAS-luciferase, luminescence, 20 h;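 note: Gal4-VP16 expression switched on by copper sulfate through the metallothionein promoter; potency is the fitted concentration of half-maximal effect; % is set by controls: 0 for no effect and ±100 for the full control effect; nearly all actives have a fitted effect of over 50% in size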
# Giardia killer: Small Molecules that selectively kill Giardia lamblia: qHTS; Giardia lamblia trophozoite viability; activity change, % at 7.66 µM, hits read low; actives 0.15% (n = 340,000); AID 540267, 2011; in the data active = activity change below about -80%; inconclusive = between about -30% and that limit;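 note: parasites exposed to compound for two days anaerobically before the ATP read; % is set by controls: 0 for no effect and ±100 for the full control effect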
#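 Anaerobic 48 hrs incubation at 37 deg C of 100 trophozoites/well with test compounds; ATPLite 1-Step luminescence, 15-30 min RT, reports cellular ATP as viability.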
# a7 integrin act: qHTS for Activators of Integrin-Mediated Alleviation for Muscular Dystrophy. alpha7betagal myoblasts, beta-gal FDG fluorescence, 48 h. Potency, µM (doses to about 38.3 µM), for the others: at the highest dose activation, hits mostly activators. actives 0.064% (n = 350,000);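 note: potency is the fitted concentration of half-maximal effect; 100% = response of the positive control SU9516; nearly all actives have a fitted effect of over 60% in size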
#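 alpha7betagal+/- myoblasts (passage 13, 250/well) treated 48 h at 37C with compounds at 1:260 dilution of DMSO stock. Lysed, then beta-galactosidase activity read as FDG fluorescence (ex 480/em 540) after 30 min, with pre-read for autofluorescence.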
# RORgamma inh: qHTS for inhibitors of ROR gamma transcriptional activity; Nuclear receptor ROR-gamma (Mus musculus), P51450; Drosophila S2 Gal4-RORgamma UAS-luciferase reporter, 20 h; Potency, µM (series often up to 53.6 µM), for the others: top-dose activity change, negative = inhibition, most hits filed as inhibitors; actives 5.4% (n = 310,000); note: potency is the fitted concentration of half-maximal effect; % is set by controls: 0 for no effect and ±100 for the full control effect; nearly all actives have a fitted effect of over 60% in size
#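 Drosophila S2 cells stably expressing Gal4-DBD/mouse RORγ fusion under metallothionein promoter plus UAS-luciferase; compound 1 h, then 700 uM CuSO4 induction for 20 h at ambient temperature; inhibition read as reduced luminescence.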
# ERG-DNA inh: qHTS for Small Molecule Inhibitors of the ERG Ets/DNA interaction; Transcriptional regulator ERG (Homo sapiens), P11308; fluorescence polarization, His-ERG Ets domain / labelled DNA; Potency, µM (series often up to 76.9 µM), for the others: top-dose FP activity, negative = inhibition, hits mostly inhibitors; actives 0.028% (n = 370,000); AID 624246, 2012; active = well fitted inhibition curve with a large enough effect in the polarisation, with a control signal flat; inconclusive = small, poorly fitted or top-dose-only effect, or effect the other way, or a change in a side signal; inactive = no such curve, though single readings can be large or run the other way; the % refers to the polarisation;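 note: polarization taken with two DNA probes labelled with fluorescein and Texas red; potency is the fitted concentration of half-maximal effect; % of control where 0% means no effect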
# Target sequence (P11308 whole entry, looked up, the tested form may be a part): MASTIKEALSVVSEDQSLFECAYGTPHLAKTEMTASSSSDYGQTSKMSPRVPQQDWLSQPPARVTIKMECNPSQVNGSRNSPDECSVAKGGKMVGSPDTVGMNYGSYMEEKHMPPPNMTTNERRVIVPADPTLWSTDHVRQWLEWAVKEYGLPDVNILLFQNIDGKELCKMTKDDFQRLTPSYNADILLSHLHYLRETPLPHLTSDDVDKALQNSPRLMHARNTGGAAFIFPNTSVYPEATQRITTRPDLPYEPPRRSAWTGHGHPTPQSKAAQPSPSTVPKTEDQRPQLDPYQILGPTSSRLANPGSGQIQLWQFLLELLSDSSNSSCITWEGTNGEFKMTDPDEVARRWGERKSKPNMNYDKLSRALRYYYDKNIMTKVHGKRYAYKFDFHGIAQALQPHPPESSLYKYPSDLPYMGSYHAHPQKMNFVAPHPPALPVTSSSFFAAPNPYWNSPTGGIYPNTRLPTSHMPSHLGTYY
#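 His-tagged ERG Ets domain (1 uM in the protein solution; 300mM KCl, 50mM Tris-HCl, 1mM EDTA, 1mM DTT, pH 7.5) received compound, then a probe mix of 5 nM fluorescein-DNA and 100nM Texas-615-DNA. Fluorescence polarization was read for both dyes.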
# * hit, by the source's call; ? = inconclusive; nt = no result shown; [ ] = dose if it differs, or a comment. This is one part of a sample in which hits are shown more often than they occur. Unless noted, calls come from the whole dose curve; as a rule, active = well fitted curve in the direction sought with a large enough effect; inconclusive = small, poorly fitted or top-dose-only effect, or another doubt; inactive = no such curve, though single readings can be large; an effect the other way counts as inactive or inconclusive.
SMILES,VP16 counter,Giardia killer,a7 integrin act,RORgamma inh,ERG-DNA inh
O=C(c1[nH]c2ccccc2c1Sc1ccc(Cl)cc1)N1CCCCC1,nt,nt,nt,nt,-1.8%
Cc1ccc(S[C@@H](CCN2CC[C@H](C(C)(C)C)CCC2=O)c2ccccc2)cc1,10µM*,-19.7,-26.9%,-4.3%,-1.2%
Cc1ccc2c(Cl)cc(Cl)c(OCC(=O)Nc3cccc(S(N)(=O)=O)c3)c2n1,?,-23.1,-0.4%,14.1µM*,-2.7%
O=C(O)/C=C1\NC(=O)c2ccccc21,-5.8%,-18.6,24.9%,-15.5%,-1.8%
CC1CCN(S(=O)(=O)c2ccc(C(=O)Nc3nnc(-c4ccccn4)o3)cc2)CC1,-14.2%,-8.3,-15.1%,-0.6%,5.9%
CC(=O)N1c2ccc(S(=O)(=O)NCC3CCC(C(=O)N4CCCC(C)C4)CC3)cc2CC1C (centres undefined),-0.3%,6.3,-15.3%,0.7%,-7.8%
S=c1[nH]nc(-c2cccs2)n1C1CCCCC1,-10.4%,?,28.0%,0.0%,-10.0%
CC(C)CCNC(=S)NC1CCCC1,?,6.8,-10.4%,2.82µM*,-4.3%
Cc1[nH]n(C(N)=S)c(=O)c1N=Nc1cccc([N+](=O)[O-])c1C,nt,-18.1,?,nt,2.8%
COc1ccccc1CNC(=S)Nc1ccc(F)cc1,6.31µM*,28.2,0.8%,7.94µM*,9.9%
Cc1noc2ncnc(SCc3ccc(C(F)(F)F)cc3)c12,-6.8%,-14.3,4.4%,?,6.6%
CC(=O)NC(=S)Nc1ccc(-c2nc3ccc(C)cc3s2)cc1,1.78µM*,-17.3,-1.9%,0.501µM*,nt
CC(Oc1ccc(-n2cnnn2)cc1)C(=O)O (centres undefined),3.6%[10 µM],-25.5,16.3%,-16.2%,-6.9%
O=S(=O)(c1ccc(NC(=S)Nc2ccc(OC(F)F)cc2)cc1)N1CCOCC1,13.2%,-10.3,17.4%,-3.2%,-9.5%
O=P(O)(O)OP(=O)(O)O,3.4%,nt,nt,-19.5%[10 µM],nt
Fc1ccc(NC(=S)N2CCn3cccc3C2c2cccnc2)cc1 (centres undefined),2.8%,-23.9,-29.5%,9.1%,16.4%
N/C(=N\OC(=O)c1ccc([N+](=O)[O-])cc1Cl)c1ccccn1,11.2µM*,-2.0,2.0%,10µM*,3.8%
Cc1ccc(-c2nc(-c3ccccn3)no2)cc1Cl,5.62µM*,?,-9.1%,3.55µM*,-2.0%
O=C(Nc1ccc2c(c1)CCC2)c1cc(S(=O)(=O)Nc2ccc(F)cc2)c(Cl)cc1Cl,6.31µM*,9.8,-27.6%,?,-9.3%
O=C(N/N=C/c1sc(N2CCOCC2)nc1-c1ccccc1)c1ccc(O)cc1,-2.9%,3.0,-31.6%,5.4%,-14.0%
CCOc1cccc(/C=N/NC(=S)Nc2ccccc2[N+](=O)[O-])c1O,11.2µM*,14.5,-46.6%,5.01µM*,-2.7%
COc1ccc(-n2nnnc2SCC(=O)NCCc2ccccc2)cc1,nt,nt,nt,nt,-2.5%
C=CCn1c(C)cc(C(=O)CSc2nc3ccccc3[nH]2)c1C,12.6µM*,-3.4,-54.6%,10µM*,0.9%
COc1ccc(C2(SCC(N)C(=O)O)c3ccccc3-c3ccccc32)cc1 (centres undefined),nt,-0.6,7.6%,nt,10.8%
CCOc1ccc2nc(SC3CC(=O)N(c4ccc(OC)cc4OC)C3=O)sc2c1 (centres undefined),?,-27.1,-62.5%,7.08µM*,2.5%
Cc1cccc(-n2ncc3c2CCCC3NC(=O)Cc2c(C)noc2C)c1C (centres undefined),10µM*,3.7,0.0%,19.6%,-10.6%
Cc1ccc(S(=O)(=O)N2CCOCC2)cc1C(=O)N1CC(C)CC(C)C1 (centres undefined),nt,-27.4,9.3%,nt,14.9%
O=C(CC1C(=O)NCCN1Cc1ccc(F)cc1)NCCOc1cccnc1 (centres undefined),-8.3%,-21.8,10.7%,-6.4%,-5.5%
